Records with an inconclusive call do not appear. The source made the active and inactive calls. Unless noted, calls come from the whole dose curve; as a rule, active = well fitted curve in the direction sought with a large enough effect in the repeat runs; inconclusive = weak or mixed curves; inactive = no such curve, though single readings can be large; an effect the other way counts as inactive or inconclusive.
Columns and labels:
[1] = biological target: Luciferin 4-monooxygenase (Photinus pyralis) (UniProt P08659); assay: qHTS assay to identify small molecule inhibitors of firefly luciferase (AID 1224835); note: nearly all actives have a fitted effect of over 25% in size
Procedure, shortened: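 Inhibition of purified Photinus luciferase is measured by luminescence. Substrate levels (D-luciferin, ATP) sit at their KM values. Each compound is tested in a concentration series.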

[2] = qHTS assay to identify small molecule agonists of the constitutive androstane receptor (CAR) signaling pathway - cell viability counter screen (AID 1224836); note: nearly all actives have a fitted effect of over 45% in size
Procedure, shortened: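 Compound titrations (15 concentrations) went onto HepG2-CYP2B6-hCAR cells 4 h after seeding, alongside PK11195 at a final 0.75 uM; a 23 h, 37 C/5% CO2 incubation preceded CellTiter-Fluor viability measurement.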

[3] = qHTS assay to identify small molecule antagonists of the constitutive androstane receptor (CAR) signaling pathway - cell viability counter screen (AID 1224837); note: nearly all actives have a fitted effect of over 45% in size
Procedure, shortened: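 To flag cytotoxic false antagonists, HepG2 hCAR/CYP2B6-2.2kb cells were treated 23 hr with 15-concentration compound series and 50 nM CITCO at 37 C/5% CO2; CellTiter-Fluor fluorescence was the measured end point.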

[4] = biological target: Nuclear receptor subfamily 1 group I member 3 (Homo sapiens) (UniProt Q14994); assay: qHTS assay to identify small molecule antagonists of the constitutive androstane receptor (CAR) signaling pathway (AID 1224838);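 note: HepG2 cells stably expressing hCAR with CYP2B6 luciferase reporter stimulated by CITCO; nearly all actives have a fitted effect of over 40% in size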
Procedure, shortened: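 Human hepatoma HepG2 cells expressing hCAR and a CYP2B6 promoter (2.2 kb) luciferase construct; compound titration (15 points) with 50 nM CITCO final, 24 h at 37 C/5% CO2; luminescence via ONE-Glo after 30 min at room temperature.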

[5] = biological target: Nuclear receptor subfamily 1 group I member 3 (Homo sapiens) (UniProt Q14994); assay: qHTS assay to identify small molecule agonists of the constitutive androstane receptor (CAR) signaling pathway (AID 1224839);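 note: HepG2 cells stably carrying human CAR and a CYP2B6 luciferase reporter; nearly all actives have a fitted effect of over 15% in size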
Procedure, shortened: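 In this screen, CAR-driven CYP2B6 promoter activity is measured by luminescence in HepG2-CYP2B6-hCAR cells after 24 h with test compounds and 0.75 uM PK11195 (final concentration).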

[6] = qHTS assay to identify small molecule antagonists of the estrogen related receptor signaling pathway with the pleiotropic PPARgamma coactivator (PGC) from Tox21 10K library - cell viability counter screen (AID 1224840; active = well fitted cell-killing curve with a large enough effect in the repeat runs, not every such curve was filed as active; note: nearly all actives have a fitted effect of over 40% in size)
Procedure, shortened: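 Seeded PGC/ERR cells (2,000/well, 6 h, 37 C/5% CO2) get compound by pin tool; 17.5 h incubation at 37 C; CellTiter-Fluor added, 30 min, fluorescence measured.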

[7] = qHTS assay to identify small molecule antagonists of the estrogen related receptor signaling pathway with the pleiotropic PPARgamma coactivator (PGC) from Tox21 10K library (AID 1224841; call rule not given here; note: actives are mostly falling curves and most rising ones were filed inactive; nearly all actives have a fitted effect of over 50% in size)
Procedure, shortened: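 Test chemicals dissolved in DMSO were applied to pre-incubated (6 h) PGC/ERR cells at 2,000 cells/well for an 18 h, 37 C treatment; reporter luminescence was then read using One-Glo.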

[8] = qHTS assay to identify small molecule agonists of the estrogen related receptor signaling pathway with the pleiotropic PPARgamma coactivator (PGC) from Tox21 10K library (AID 1224842); note: nearly all actives have a fitted effect of over 15% in size
Procedure, shortened: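 Luminescence from One-Glo (30 min, room temperature) measured after PGC/ERR cells had 18 h at 37 C with pinned compound (23 nL in DMSO). Cells had been seeded at 2,000 per well and pre-incubated 6 h.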

[9] = biological target: Thyrotropin receptor (Homo sapiens) (UniProt P16473); assay: qHTS assay to identify small molecule agonists of the thyroid stimulating hormone receptor (TSHR) signaling pathway (AID 1224843; calls by dose curve; note: nearly all actives have a fitted effect of over 45% in size)
Procedure, shortened: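 A cell-based cAMP HTRF format was run in TSHR-transfected HEK293 cells, 800 per well. Treatment: 30 min, room temperature. Detection: 1 h with labelled cAMP and anti-cAMP cryptate. Concentration-response over 15 points, three replicates.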

[10] = qHTS assay to identify small molecule agonists of the hypoxia (HIF-1) signaling pathway - cell viability counter screen (AID 1224844; calls by dose curve; note: nearly all actives have a fitted effect of over 50% in size)
Procedure, shortened: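 HRE-bla ME-180; 0.5% dFBS; cpd 17 h, 37C, 5% CO2; CellTiter-Glo lum., 30 min RT, post-FRET read, same wells.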

[11] = qHTS assay to identify small molecule agonists of H2AX (AID 1224845; active = well fitted activation curve with a large enough effect in the signal ratio in the repeat runs, not every such curve was filed as active; the % refers to the signal ratio)
Procedure, shortened: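 Phospho-H2AX Ser139 measured by HTRF (ex 320 nm; em 665 and 620 nm) after 24 hr antibody incubation. Compounds, 15 concentrations, 0.76% DMSO, were applied to CHO-K1 cells for 3hr at 37C before lysis.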

[12] = qHTS assay to identify small molecule agonists of the hypoxia (HIF-1) signaling pathway (AID 1224846; active = well fitted activation curve with a large enough effect in the signal ratio in the repeat runs, not every such curve was filed as active; the % refers to the signal ratio)
Procedure, shortened: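 Reporter induction in HRE-bla ME-180 cells is taken as agonism: cells sit 5 hrs after plating, receive compounds or DMSO only, incubate 17 hrs at 37C under 5% CO2, and are loaded with CCF4-AM for beta-lactamase FRET measurement.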

[13] = qHTS assay to identify small molecule agonists of H2AX - cell viability counter screen (AID 1224847; calls by dose curve; note: top concentration of the series differs between compounds; nearly all actives have a fitted effect of over 30% in size)
Procedure, shortened: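 Read-out: CellTiter-Glo luminescence, 30 min RT. Cells: wild-type CHO-K1, 1000/well, 10% FBS, plated overnight at 37C. Treatment: 15 concentrations, 3 hr, 37C, 0.76% DMSO.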

[14] = qHTS assay to identify small molecule antagonists of the estrogen related receptor (ERR) signaling pathway from Tox21 library (AID 1224848); note: nearly all actives have a fitted effect of over 50% in size
Procedure, shortened: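 ERR cell line, 2,000 cells/well. 6 h settle, then compound (DMSO) added; 18 h at 37 C; ONE-Glo luminescence after 30 min RT.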

[15] = qHTS assay to identify small molecule agonists of the estrogen related receptor (ERR) signaling pathway from Tox21 library (AID 1224849; calls by dose curve; note: nearly all actives have a fitted effect of over 15% in size); details: ERR reporter cell line, ONE-Glo luciferase, 18 h; at 92.4 µM (top of the series)
Procedure, shortened: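 Tox21 compounds tested for ERR agonism in an NTP reporter cell line: 18 h treatment at 37 C, then ONE-Glo luminescence.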

[16] = qHTS RealTime-Glo MT Cell Viability Assay in HepG2 cells - 24 hour (AID 1224867); note: nearly all actives have a fitted effect of over 50% in size
Procedure, shortened: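 HepG2 suspension premixed with RealTime-Glo reagents is plated at 600 cells per well and left 5 h at 37 C/5% CO2. Compounds in DMSO then go in, and bioluminescence reflecting viable cell number is recorded over 40 h.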

[17] = qHTS RealTime-Glo MT Cell Viability Assay in HEK293 cells - 32 hour (AID 1224868)
Procedure, shortened: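 Reads taken at 0, 8, 16, 24, 32 and 40 h from the same wells. HEK293 cells (600/well) carried RealTime-Glo reagents from seeding, with compound added after a 5 h settle at 37 C.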

[18] = A CellTox Green Cytotoxicity Assay to monitor cytotoxicity in HEK293 cells - 0 hour (AID 1224869); note: nearly all actives have a fitted effect of over 50% in size
Procedure, shortened: (§1)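 Tox21 screen in HEK293: membrane-impermeant cyanine dye fluoresces on binding dead-cell DNA; compound pinned 5 h post-seeding, plates held at 37 C, signal read repeatedly through 40 h.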

[19] = qHTS RealTime-Glo MT Cell Viability Assay in HepG2 cells - 40 hour (AID 1224870); note: nearly all actives have a fitted effect of over 50% in size
Procedure, shortened: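 Real-time viability: cells seeded at 600 per well together with NanoLuc and cell-permeant prosubstrate, compounds added after 5 h incubation. Luminescence tracked at 0, 8, 16, 24, 32 and 40 h of exposure.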

[20] = A CellTox Green Cytotoxicity Assay to monitor cytotoxicity in HEK293 cells - 40 hour (AID 1224871); note: nearly all actives have a fitted effect of over 45% in size
Procedure, shortened: as §1
% is set by controls: 0 for no effect and ±100 for the full control effect.

Sequence of Nuclear receptor subfamily 1 group I member 3 (Homo sapiens) (Q14994 whole entry, looked up): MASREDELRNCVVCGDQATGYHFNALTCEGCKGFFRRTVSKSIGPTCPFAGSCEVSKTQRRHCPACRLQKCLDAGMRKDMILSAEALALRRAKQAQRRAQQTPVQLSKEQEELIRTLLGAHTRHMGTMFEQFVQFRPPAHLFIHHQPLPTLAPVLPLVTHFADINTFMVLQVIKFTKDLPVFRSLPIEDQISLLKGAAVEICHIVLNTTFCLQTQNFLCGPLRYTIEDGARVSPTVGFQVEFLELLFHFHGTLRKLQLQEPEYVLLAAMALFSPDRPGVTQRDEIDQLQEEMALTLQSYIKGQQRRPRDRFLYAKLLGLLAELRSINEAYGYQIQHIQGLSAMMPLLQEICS
Sequence of Luciferin 4-monooxygenase (Photinus pyralis) (P08659 whole entry, looked up): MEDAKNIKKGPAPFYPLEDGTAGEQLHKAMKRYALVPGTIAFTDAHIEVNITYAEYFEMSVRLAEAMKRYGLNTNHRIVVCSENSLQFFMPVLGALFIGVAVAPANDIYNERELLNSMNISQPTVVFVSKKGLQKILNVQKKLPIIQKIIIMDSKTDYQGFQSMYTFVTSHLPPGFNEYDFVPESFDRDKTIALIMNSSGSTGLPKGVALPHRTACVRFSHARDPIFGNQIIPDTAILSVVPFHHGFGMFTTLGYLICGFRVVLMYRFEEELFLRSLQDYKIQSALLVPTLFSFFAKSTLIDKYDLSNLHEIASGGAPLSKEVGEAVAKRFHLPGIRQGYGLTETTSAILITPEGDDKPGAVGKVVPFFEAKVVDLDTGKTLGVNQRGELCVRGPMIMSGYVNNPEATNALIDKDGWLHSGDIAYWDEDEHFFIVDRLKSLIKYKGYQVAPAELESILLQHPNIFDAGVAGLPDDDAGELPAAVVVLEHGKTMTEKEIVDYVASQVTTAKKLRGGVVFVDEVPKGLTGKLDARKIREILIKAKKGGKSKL
Sequence of Thyrotropin receptor (Homo sapiens) (P16473 whole entry, looked up): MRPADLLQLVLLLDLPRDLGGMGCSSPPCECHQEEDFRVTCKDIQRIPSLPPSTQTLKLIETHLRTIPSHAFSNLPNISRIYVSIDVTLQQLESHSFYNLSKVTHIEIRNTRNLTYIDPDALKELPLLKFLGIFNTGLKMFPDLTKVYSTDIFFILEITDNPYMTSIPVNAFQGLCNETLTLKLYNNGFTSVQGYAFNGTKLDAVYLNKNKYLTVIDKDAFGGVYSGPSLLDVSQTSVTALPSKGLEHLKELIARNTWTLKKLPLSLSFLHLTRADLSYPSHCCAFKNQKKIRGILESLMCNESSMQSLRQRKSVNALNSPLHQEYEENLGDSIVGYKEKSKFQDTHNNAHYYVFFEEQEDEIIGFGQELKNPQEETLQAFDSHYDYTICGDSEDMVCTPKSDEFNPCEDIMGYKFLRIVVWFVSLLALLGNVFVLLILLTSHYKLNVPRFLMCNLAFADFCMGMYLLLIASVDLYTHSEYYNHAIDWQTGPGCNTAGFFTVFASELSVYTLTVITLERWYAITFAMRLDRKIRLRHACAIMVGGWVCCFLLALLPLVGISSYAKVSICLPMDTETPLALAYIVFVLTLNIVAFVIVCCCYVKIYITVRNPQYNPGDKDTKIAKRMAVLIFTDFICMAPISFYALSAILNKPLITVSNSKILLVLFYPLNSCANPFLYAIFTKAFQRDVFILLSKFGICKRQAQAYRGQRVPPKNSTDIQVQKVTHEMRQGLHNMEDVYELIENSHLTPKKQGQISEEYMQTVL

OC[C@@H](O)[C@@H](O)CO
inactive: Potency [1] | Potency [2] | Potency [3] | Potency [4] | Potency [5] | Potency [6] | Potency [7] | Potency [8] | Potency [9] | Potency [10] | Potency [11] | Potency [12] | Potency [13] | Potency [14] | activity change, positive = activation [15] 4.53% | Potency [16] | Potency [17] | Potency [18] | Potency [19] | Potency [20]

OCC(F)(F)F
inactive: Potency [1] | Potency [2] | Potency [3] | Potency [4] | Potency [5] | Potency [6] | Potency [7] | Potency [8] | Potency [9] | Potency [10] | Potency [11] | Potency [12] | Potency [13] | Potency [14] | activity change, positive = activation [15] -0.31% | Potency [16] | Potency [18] | Potency [19] | Potency [20]

Clc1sc(Cl)c(Cl)c1Cl
inactive: Potency [1] | Potency [2] | Potency [3] | Potency [4] | Potency [5] | Potency [6] | Potency [7] | Potency [9] | Potency [10] | Potency [11] | Potency [12] | Potency [13] | Potency [14] | activity change, positive = activation [15] 4.94% | Potency [16] | Potency [17] | Potency [18] | Potency [19] | Potency [20]
